# PfG6PD inh: PfG6PD enzyme inhibitors, primary screen, biochemical, fluorescence intensity, uHTS; glucose-6-phosphate dehydrogenase-6-phosphogluconolactonase (Plasmodium falciparum 3D7); AID 504690, 2011; inhibition, % at 20 µM; PfGluPho enzyme, NADPH resazurin-diaphorase fluorescence; actives 0.78% (n = 350,000);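 active = inhibition reaching at least a set limit at 20 µM in the primary screen, cut at about 59% in these data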
# M18AAP inhibitor: PfM18AAP inhibitors, malaria aminopeptidase, primary screen, biochemical, QFRET, recombinant enzyme. inhibition, % at 7.35 µM. AID 1822, 2009. H-Glu-NHMec fluorogenic cleavage. actives 1.2% (n = 290,000);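 active = inhibition above the campaign mean inhibition over all tested compounds plus 3 SD, cut at about 28% in these data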
# H9c2 protect: cardioprotection against H2O2-induced cell death, primary screen, uHTS, H9c2 cells, ATPLite luminescence. H9c2 cardiomyocytes, H2O2 injury protection, 2 h. protection from H2O2 cell death, % at 20 µM. actives 0.63% (n = 360,000). AID 588492, 2011;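 active = compounds giving at least 50% protection of heart cells from peroxide-induced death in the single-dose screen, raw or plate-pattern-corrected value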
# PHOSPHO1 block: PubChem AID 1565. actives 1.1% (n = 290,000). inhibition, % at 13.3 µM. recombinant PHOSPHO1, absorbance phosphatase assay; in the data active = inhibition above about 60%
# Target sequence (Q8TCT1 whole entry, looked up): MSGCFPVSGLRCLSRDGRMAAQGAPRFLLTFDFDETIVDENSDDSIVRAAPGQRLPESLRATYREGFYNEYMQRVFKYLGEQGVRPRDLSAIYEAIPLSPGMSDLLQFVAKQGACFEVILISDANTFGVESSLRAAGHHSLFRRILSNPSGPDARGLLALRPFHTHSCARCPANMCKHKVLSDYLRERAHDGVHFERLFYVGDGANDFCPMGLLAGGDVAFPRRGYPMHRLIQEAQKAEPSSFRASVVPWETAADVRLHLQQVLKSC
# ALR H2O2 inh: inhibitors of human ALR sulfhydryl oxidase, primary screen, biochemical, H2O2 detection, HRP-luminol luminescence, single point; purified ALR, DTT oxidation; inhibition, % (no concentration beside the values); actives 3.8% (n = 290,000); AID 485317, 2010;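 active = mean replicate inhibition above about 79%, with every replicate also reaching it, limit read from the data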
# Target sequence (P55789 whole entry, looked up): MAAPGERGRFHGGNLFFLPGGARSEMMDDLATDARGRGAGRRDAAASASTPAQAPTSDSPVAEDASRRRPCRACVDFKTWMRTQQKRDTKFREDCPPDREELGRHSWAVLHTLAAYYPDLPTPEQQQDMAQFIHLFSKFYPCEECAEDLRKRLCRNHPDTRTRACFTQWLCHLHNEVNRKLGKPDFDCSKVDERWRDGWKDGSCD
# PfGluPho conf: PfG6PD inhibitors, hit retest, confirmation, biochemical, fluorescence intensity, single concentration. AID 504753, 2011. shares compounds with PfG6PD inh. inhibition, % at 20 µM. actives 34% (n = 2,400). recombinant PfGluPho, NADPH-diaphorase-resazurin fluorescence;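 active = inhibition of at least 50% at 20 µM in any single replicate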
# Diaph ctr 10uM: diaphorase inhibitors and chemical oxidizers, confirmation, counter-screen for P. falciparum G6PD inhibitor project, biochemical, fluorescence intensity, 10 µM NADPH | inhibition, % at 20 µM | diaphorase-coupled resazurin reduction, NADPH 10 uM | shares compounds with PfG6PD inh | actives 39% (n = 820);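 active = average inhibition reaching 50% or more with the compound at 20 µM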;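 also: resorufin red fluorescence formed as diaphorase reduces resazurin using NADPH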
# Diaph ctr 30uM: diaphorase inhibitors and chemical oxidizers, confirmation, counter-screen for P. falciparum G6PD inhibitor project, biochemical, fluorescence intensity, 30 µM NADPH | shares compounds with PfG6PD inh | Diaphorase/resazurin coupled assay, resorufin fluorescence | inhibition, % at 20 µM | actives 29% (n = 820);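 active = inhibition averaging 50% or more, tested at 20 µM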
# Numbers stand for hits; i = inactive; nt = not tested or not shown; ! = not active in a repeat. Most compounds without a hit are left out; they make up all but 5.6% or so of the library.
SMILES,PfG6PD inh,M18AAP inhibitor,H9c2 protect,PHOSPHO1 block,ALR H2O2 inh,PfGluPho conf,others
Cc1nc2cc(C(=O)O)ccc2n1C1CCCCC1,i,i,i,i,i,nt,
CC[N+](CC)(CC)CCCCOc1ccc2c(c1)C(=O)c1cc(OCCCC[N+](CC)(CC)CC)ccc1-2,i,i,i,i,i,nt,
Fc1ccc(-c2nc3ccc(Br)cn3c2Cc2ccccc2)cc1,67,nt,i,nt,nt,i,
COc1ccc(-c2cn3cc(C)ccc3n2)cc1Br,103.3,i,i,i,i,53.8,Diaph ctr 10uM=i;Diaph ctr 30uM=i
CC(NS(C)(=O)=O)C(c1cccs1)N1CCN(C)CC1 (stereo not given),i,i,i,i,i,nt,
O=C(Nc1ccn(Cc2ccc(Cl)cc2)n1)c1ccccc1,i,i,i,i,nt,nt,
O=C1C=C(N(CCO)Cc2ccccc2)c2ccccc2C1=O,71,i,i,i,nt,i,
O=c1c2ccccc2sn1-c1nccs1,112,i,i,i,nt,115,Diaph ctr 10uM=i;Diaph ctr 30uM=i
Nc1ccc(S(=O)(=O)c2cc(O)c3ccccc3c2O)cc1,103,nt,i,nt,nt,70,Diaph ctr 10uM=i;Diaph ctr 30uM=i
COc1cc(C(=O)Nc2nc(C)c(Cc3ccc4c(c3)OCO4)s2)cc(OC)c1OC,62.3,i,i,74.3,i,i,
Brc1cccc(Nc2nc(-c3cccnc3)cs2)c1,59.6,i,i,i,i,i,
Cc1cc(C)cc(NC(=S)N2C3CCCC2CC(NC(=O)C2CC2)C3)c1 (stereo not given),i,i,i,i,nt,nt,
CCCS(=O)(=O)c1c(S(=O)(=O)CCC)c2ccc(C(N)=O)cn2c1C(=O)OC,i,i,i,i,i,nt,
CCn1cc(C(=O)NCCC(=O)NC(C)C)c(=O)c2cc3c(cc21)OCO3,i,i,i,i,i,nt,
Cc1ccc(NC(=O)CCCn2nc(C)c3c(C)n(-c4ccccc4)nc3c2=O)cc1C,64,i,i,i,i,i,
CC(=O)N1CCc2c(sc(NC(=O)c3ccc([N+](=O)[O-])o3)c2C#N)C1,60,i,i,i,nt,i,
COc1ccccc1NS(=O)(=O)c1cccc(C(=O)N/N=C/c2ccc([N+](=O)[O-])o2)c1,i,nt,i,nt,nt,nt,
Cc1cccc(OCC(=O)N/N=C/c2cc([N+](=O)[O-])ccc2N2CCOCC2)c1,118,i,i,i,i,68,Diaph ctr 10uM=57;Diaph ctr 30uM=59
O=C(COC(=O)c1ccccn1)c1ccc([N+](=O)[O-])cc1,62.8,i,i,i,i,i,
C(=C\c1ccc2nncn2c1)/c1ccccc1,nt,nt,i,nt,nt,nt,
CCCCN1CC(=O)N2[C@H](c3ccc(Cl)cc3)[C@@H]3C(=O)N(CC)C(=O)[C@@H]3[C@]2(C)C1=O,i,i,i,i,nt,nt,
COc1ccc(CCn2c(NN=C(C)C)nc3c2c(=O)[nH]c(=O)n3C)cc1,118.1,i,i,i,i,50.9,Diaph ctr 10uM=i;Diaph ctr 30uM=i
c1ccc(-c2nc3cc4ccccc4cc3[nH]2)nc1,89,i,i,i,i,i,
CC(=O)Nc1cccc(NC(=O)Nc2ccc(C)c(Cl)c2)c1,i,i,i,i,nt,nt,
CCCC(=O)NNC(=O)CCC(=O)NCc1ccccc1,i,i,i,i,i,nt,
SMILES,PfG6PD inh,M18AAP inhibitor,H9c2 protect,PHOSPHO1 block,ALR H2O2 inh,PfGluPho conf,others
CC(C)Nc1ccc(Nc2ccnc3cc4ccccc4cc23)cc1,65,i,i,i,99,i,
Cc1ccc(NNS(=O)(=O)c2ccc(C)cc2)cc1,99,i,i,i,98,54,Diaph ctr 10uM=i;Diaph ctr 30uM=i
Cc1ccccc1CN1C2=NCCCN2c2ccccc21,i,i,i,i,i,nt,
O=C(c1ccc(Cl)cc1)c1ccccc1C(=O)N1CCOCC1,63,i,i,i,i,i,
Oc1ccc2ccccc2c1C=NC12CN3CCN(CN(C3)C1)C2,75,i,i,i,i,i,
C[c-]1[c-](C)[c-](C)[c-](C)[c-]1C.[Fe].c1cc2nccc(N3CCCC3)[c-]2c1 (stereo not given),85.0,nt,i,i,93.6,66.0!,Diaph ctr 10uM=i;Diaph ctr 30uM=i
COc1ccc(NS(=O)(=O)c2ccc(N3CCCC3)c(NC(=S)Nc3cccc(C)c3C)c2)cc1,80,i,i,i,i,53,Diaph ctr 10uM=i;Diaph ctr 30uM=i
COc1ccc(N2CSC3=C(C#N)C(c4cc(OC)c(OC)cc4OC)CC(=O)N3C2)c(OC)c1 (stereo not given),102,i,i,93,i,74,Diaph ctr 10uM=i;Diaph ctr 30uM=i
O=c1c2ccccc2sn1-c1cccc(Cl)c1,128,nt,i,nt,nt,104,Diaph ctr 10uM=i;Diaph ctr 30uM=i
COc1ccc(CN2CCN(Cc3ccccc3F)CC2)cc1OC,i,i,i,i,i,nt,
O=C(CNCc1cccs1)Nc1ccc(OC(F)(F)F)cc1,i,i,i,i,i,nt,
CN1CCN(Cc2c(O)ccc3occ(C(=O)c4ccccc4)c23)CC1,i,i,i,i,i,nt,
Cc1[nH]n2c(=O)cc(C(C)C)nc2c1-c1ccccc1,i,i,i,i,i,nt,
NS(=O)(=O)c1ccc(NC(=O)c2cccc3cc4ccccc4nc23)cc1,i,nt,i,nt,nt,nt,
COc1ccc(-c2cn3cc(Cl)ccc3n2)cc1OC,132.9,i,i,i,i,76.9,Diaph ctr 10uM=61.6;Diaph ctr 30uM=57.3
O=C(c1ccc(CS(=O)(=O)c2ccc(Br)cc2)o1)N1CCCCCC1,i,i,i,i,i,nt,
COc1ccc(NC(=O)c2oc3ccccc3c2CSC)cn1,73,i,i,i,nt,i,
CC(=O)N1CCN(CC(=O)Nc2ccccc2Sc2ccc(Cl)cc2)CC1,i,i,i,i,i,nt,
O=C(O)Cc1ccc2ccc3ccccc3c2c1,i,nt,i,nt,i,nt,
CC(=O)Oc1ccc(-c2csc(Nc3ccc(S(N)(=O)=O)cc3)n2)cc1,62,i,i,i,i,i,
Cn1c(O)c(C2=c3ccccc3=NC2=O)sc1=Nc1ccc(Cl)cc1,i,i,i,i,i,nt,
COc1ccccc1NS(=O)(=O)c1ccc2oc(N)nc2c1,i,i,i,i,i,nt,
N#CCCN(CCC#N)S(=O)(=O)c1ccc(C(=O)Nc2nnc(C3=COCCO3)o2)cc1,i,i,i,i,i,nt,
COCCN(CCOC)Cc1c(O)ccc2c1O/C(=C\c1ccc(C)o1)C2=O,63,i,i,i,i,i,
CN1CCN(C(=O)C2CCC(=O)N(CCc3cccc(F)c3)C2)CC1 (stereo not given),i,i,i,i,i,nt,

# Assay outcomes: PubChem, several laboratories
